Drawing on PubChem BioAssay, this text covers z-score for 25 compounds.

Each structure is given as a SMILES string. Unmarked numbers belong to inactive results. The rule behind the calls is not given here.

The assay in a line: inhibition of PAO1 biofilm formation – strain PAO1, LB-PBS medium, absorbance 600 nm, primary screen (AID 1176). Note: test concentration not given here. As to conditions: P. aeruginosa PAO1 growth/biofilm, A600, 12 h; higher = more signal.
In the case of `C=CCC(OC(C)=O)[C@@H]1[C@@H](N(Cc2ccc(-c3ccccc3)cc2)C(=O)Cc2ccc(OC)cc2)c2cc(OCCCO)ccc2N1C(=O)c1ccc2ccccc2n1` (stereo not given in full), the z-score was -0.24.

As for `COc1ccc(C#Cc2ccc3c(c2)[C@]2(C(=O)N3)[C@H](C(=O)NC[C@H](O)c3ccccc3)[C@H]3C(=O)O[C@H](c4ccccc4)[C@H](c4ccccc4)N3[C@@H]2c2ccc(OCCO)cc2)cc1`, the z-score was 2.55.

For the compound `COCCOC(=O)N1C(=O)[C@@]2(c3cc(C#CC4(O)CCCCCC4)ccc31)[C@H](C(=O)N1CCCCCCC1)[C@H]1C(=O)O[C@H](c3ccccc3)[C@H](c3ccccc3)N1[C@@H]2c1ccccc1OCCO`, the z-score is 1.07.

Regarding `COC(=O)c1ccc(OC)c(/C=C\CC(OC(C)=O)c2ccccc2)c1` (stereo not given), the z-score was -0.351.

For the compound `Cc1ccc([C@H]2C(C(=O)O)=C[C@@H](C)N2S(=O)(=O)c2ccc(C)cc2)cc1`, the z-score is -0.0322.

Consider `NCCCCCCNC(=O)[C@H]1C[C@H]2C(=O)NCC(=O)N2[C@H]1c1cccc(OCCO)c1`, for which the z-score is -0.475.

Consider `COc1ccc(CCN2C(=O)[C@@]3(Cc4ccccc42)c2ccccc2C(=O)N(Cc2ccccc2Cl)[C@H]3c2ccc(CO)cc2)cc1`, for which the z-score is 1.57.

Take `C=CC[C@@H](OC(=O)Nc1ccc(OC)cc1)c1ccc(O)c2ccccc12`: the z-score is 1.73.

Turning to `CC(C)C[C@@H]1NC(=O)[C@@H]2C[C@H](C(=O)NCCCCCC[N+](C)(C)C)[C@H](c3ccc(O)cc3)N2C1=O`, the z-score is -0.282.

Regarding `O=C1C=CC(=O)[C@@H]2CC(COc3ccccc3)=C3[C@@H](CCc4ccccc4)OB(O)C[C@@H]3[C@H]12`, the z-score was 0.212.

Regarding `CN(C)CCCCNC(=O)[C@H]1C[C@H]2C(=O)N[C@@H](Cc3ccccc3)C(=O)N2[C@H]1c1ccc(O)cc1`, the z-score was 2.86.

With `CCCC[C@H]1OB(O)C[C@H]2C1=C(C)C[C@H]1C(=O)N(Cc3ccccc3)C(=O)[C@H]12`, the z-score is 0.0481.

Regarding `C=C[C@@H](COC(C)=O)N(Cc1ccc([N+](=O)[O-])cc1)S(=O)(=O)c1ccc(Br)cc1`, the z-score is -0.801.

Regarding `COc1ccc([Si](C)(C)[C@@H]2[C@@H](CCn3cc([C@H](O)c4ccccc4)nn3)O[C@]3(C(=O)N(Cc4ccc(N5C(=O)c6cccc7cccc5c67)cc4)c4ccccc43)[C@H]2C)cc1`, the z-score was 0.65.

As for `CC(C)(C)OC(=O)CC[C@@]1(C(=O)NCCN2CCOCC2)N=C(c2ccc(OCCCO)cc2)O[C@@H]1c1ccccc1`, the z-score is -0.347.

`O=C1O[C@@H](c2ccccc2)[C@@H](c2ccccc2)N2[C@@H](c3ccccc3OCCO)[C@]3(C(=O)Nc4ccc(C#CC5(O)CCCCCC5)cc43)[C@@H](C(=O)Nc3nc4ccccc4s3)[C@H]12`: the z-score is 2.5.

In the case of `COCCOC(=O)N1C(=O)[C@@]2(c3cc(C#CCNC(N)=O)ccc31)[C@H](c1ccc(OCCO)cc1)N1[C@H](c3ccccc3)[C@H](c3ccccc3)OC(=O)[C@H]1[C@@H]2C(=O)N1CCc2cc(OC)c(OC)cc2C1`, the z-score is 2.26.

For the compound `CCOC(=O)C[C@H]1[C@H](OC(=O)c2ccc(C(=O)c3ccccc3)cc2)[C@@H](NC(=O)C2CCCCC2)c2cc(OCCCO)ccc2N1C(=O)c1ccccc1`, the z-score is 0.0186.

On to `CC(C)=CCCC(C)=CC(O)C1C=CC2C(=O)N(c3ccccc3)C(=O)C2N1Nc1ccccc1` (stereo not given), for which the z-score was 1.32.

In the case of `COC(=O)[C@@]1(Cc2ccc(OC)cc2)[C@H]2c3cc(C(=O)N4CCCC4)n(CCc4c[nH]c5cc(F)ccc45)c3C[C@H]2CN1C(=O)c1ccccc1`, the z-score is 0.964.

For the compound `Cc1ccc(F)cc1S(=O)(=O)N[C@@H]1CCN(Cc2ccc(-c3ccccc3)cc2)C1`, the z-score is 0.425.

On to `COC(=O)[C@@]1(Cc2ccc(OC)cc2)[C@H]2c3cc(C(=O)N(C)C)n(Cc4c(OC)[nH]cc(C)c4=O)c3C[C@H]2CN1C(=O)c1ccccc1`, for which the z-score was 0.7.

Take `[N-]=[N+]=Nc1ccccc1[C@H]1OC(c2ccc(OCCCO)cc2)=N[C@@]1(CCS(=O)(=O)c1ccccc1)C(=O)O`: the z-score was -0.319.

In the case of `COC(=O)c1ccc(C(O)C2C=CC3C(=O)N(C)C(=O)C3N2NC(=O)OC(C)(C)C)o1` (stereo not given), the z-score was 0.599.

`CC=CC(O)C1C=CC2C(=O)N(c3ccccc3)C(=O)C2N1Nc1ccc(C(C)C)cc1` (stereo not given): the z-score was 0.518.
